Source: PubChem BioAssay (NCATS)
“And” between values parts separate entries of the source, which are not always exact repeats. Equal values may be shown once. Inconclusive results are not listed. A call without a number means that no potency is given here. The source made the active and inactive calls. Unless noted, calls come from the whole dose curve.

Columns and labels:
[1] = qHTS for Inhibitors of the Functional Ribonucleoprotein Complex (vRNP) of Lassa (LASV) Arenavirus: LASV Primary Screen - GLuc reporter signal (AID 1347082; calls by dose curve; tested in HEK293 reporter line; note: nearly all actives have a fitted effect of over 60% in size; note: potency is the fitted concentration of half-maximal effect)
[2] = qHTS for Inhibitors of the Functional Ribonucleoprotein Complex (vRNP) of Lassa (LASV) Arenavirus: Viability assay - alamar blue signal for LASV Primary Screen (AID 1347083; calls by dose curve; tested in HEK293 reporter line; note: nearly all actives have a fitted effect of over 80% in size; note: potency is the fitted concentration of half-maximal effect)
[3] = qHTS for Inhibitors of the Functional Ribonucleoprotein Complex (vRNP) of Lymphocytic Choriomeningitis Arenaviruses (LCMV): Viability assay - alamar blue signal for LCMV Primary Screen (AID 1347085; calls by dose curve; tested in HEK293 reporter line; note: nearly all actives have a fitted effect of over 80% in size; note: potency is the fitted concentration of half-maximal effect)
[4] = molecular target: Nucleoprotein (Lymphocytic choriomeningitis virus (strain Armstrong)) (UniProt P09992); test: qHTS for Inhibitors of the Functional Ribonucleoprotein Complex (vRNP) of Lymphocytic Choriomeningitis Arenaviruses (LCMV): LCMV Primary Screen - GLuc reporter signal (AID 1347086); note: nearly all actives have a fitted effect of over 70% in size; note: potency is the fitted concentration of half-maximal effect
Nucleoprotein (Lymphocytic choriomeningitis virus (strain Armstrong)), sequence (P09992 whole entry, looked up): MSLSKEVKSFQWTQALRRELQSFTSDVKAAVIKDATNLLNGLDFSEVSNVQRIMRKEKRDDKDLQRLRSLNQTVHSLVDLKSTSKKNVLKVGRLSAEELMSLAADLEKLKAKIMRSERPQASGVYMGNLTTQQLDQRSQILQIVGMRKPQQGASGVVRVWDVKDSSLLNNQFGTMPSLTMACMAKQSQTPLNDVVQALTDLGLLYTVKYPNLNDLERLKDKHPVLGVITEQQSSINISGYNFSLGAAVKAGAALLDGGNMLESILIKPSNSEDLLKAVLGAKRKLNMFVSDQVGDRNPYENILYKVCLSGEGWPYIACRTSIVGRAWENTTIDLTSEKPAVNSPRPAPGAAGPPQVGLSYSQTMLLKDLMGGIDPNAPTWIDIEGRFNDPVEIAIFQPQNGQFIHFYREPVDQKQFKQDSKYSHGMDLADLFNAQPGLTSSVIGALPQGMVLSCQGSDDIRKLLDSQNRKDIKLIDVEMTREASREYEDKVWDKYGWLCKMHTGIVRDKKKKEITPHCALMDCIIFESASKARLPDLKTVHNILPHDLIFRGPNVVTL

[5] = Primary qHTS for Huh7 cytotoxicity: counterscreen for inhibitors of MERS-S pseudotyped particle cell entry (AID 1479147); details: outcome: dose series up to 57.1 µM unless noted
[6] = Primary qHTS for Vero E6 cytotoxicity: counterscreen for inhibitors of SARS-S pseudo-typed particle cell entry (AID 1479150); details: outcome: dose series up to 57.1 µM unless noted
[7] = Confirmatory qHTS to identify inhibitors of SARS-CoV-2 cell entry (AID 1645844); note: potency is the fitted concentration of half-maximal effect; nearly all actives have a fitted effect of over 45% in size
Procedure, shortened: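 Luminescence entry read-out after 48 h: spike-pseudotyped MLV particles (Wuhan-Hu-1, 19-aa C-terminal truncation) added to compound-pretreated (1 h) HEK293-ACE2 cells; Data were normalised to bald PP and spike PP wells.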

[8] = Cytotoxicity counterscreen for inhibitors of SARS-CoV-2 cell entry (AID 1645845); note: nearly all actives have a fitted effect of over 50% in size
Procedure, shortened: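 ATP-content luminescence (ATPLite 1step, 15 min RT) read after 48 h compound exposure of Expi293F cells stably expressing human ACE2; normalized to cells-only wells and media-only wells.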

[9] = VSVG counterscreen qHTS to identify inhibitors of SARS-CoV-2 cell entry (AID 1645847); note: potency is the fitted concentration of half-maximal effect; nearly all actives have a fitted effect of over 65% in size
Procedure, shortened: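 HEK293-ACE2 cells (Expi293F stably expressing human ACE2) were pretreated with compound for 1 h at 37 °C, then infected with MLV-based VSV-G pseudotyped particles for 48 h. Luciferase luminescence was normalized to VSV-G PP and bald PP wells.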

[10] = Primary qHTS for inhibitors of MERS-S pseudo-typed particle cell entry (AID 1479149); note: nearly all actives have a fitted effect of over 60% in size; note: potency is the fitted concentration of half-maximal effect
[11] = Primary qHTS to identify inhibitors of SARS-CoV-2 cell entry (AID 1645846); details: activity change, negative = inhibition: at 57.1 µM (top of the series) unless noted; note: nearly all actives have a fitted effect of over 45% in size; note: potency is the fitted concentration of half-maximal effect
Procedure, shortened: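 Luminescence readout (Bright-Glo luciferase) 48 h after pseudoparticle addition. HEK293-ACE2 cells, 1500/well; compound pre-incubation 1 h; Normalized to spike PP and bald PP.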

[12] = Primary qHTS for small molecule stabilizers of the endoplasmic reticulum resident proteome: Secreted ER Calcium Modulated Protein (SERCaMP) assay (AID 1508630; active = well fitted curve in the direction sought with a large enough effect; an effect the other way counts as inactive or inconclusive)
Procedure, shortened: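 The SH-SY5Y reporter protocol was run at 3 concentrations up to 38.3 uM (primary) or 11 concentrations (follow-up): 16 h compound, 100 nM thapsigargin for 4 h, then extracellular luciferase luminescence.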

[13] = KB-8-5-11 P-gp reporter qHTS against the NCATS DSHEA and TCM libraries (AID 1919977; active = well fitted curve in the direction sought with a large enough effect; an effect the other way counts as inactive or inconclusive)
Procedure, shortened: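 P-gp-overexpressing KB-8-5-11 cells (500/well) were plated in colchicine-free DMEM with 10% FBS, attached ~4 h, then exposed to substance titrations for ~72 h at 37C. Viability was read by CellTiter-Glo luminescence.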

[14] = molecular target: Alpha-galactosidase (Coffea arabica) (UniProt Q42656); test: Counterscreen for Glucocerebrosidase Inhibitors: qHTS Assay for Coffee Bean alpha-Galactosidase at pH 4.5 (AID 957; active = well fitted curve in the direction sought with a large enough effect; an effect the other way counts as inactive or inconclusive)
Alpha-galactosidase (Coffea arabica), sequence (Q42656 whole entry, looked up): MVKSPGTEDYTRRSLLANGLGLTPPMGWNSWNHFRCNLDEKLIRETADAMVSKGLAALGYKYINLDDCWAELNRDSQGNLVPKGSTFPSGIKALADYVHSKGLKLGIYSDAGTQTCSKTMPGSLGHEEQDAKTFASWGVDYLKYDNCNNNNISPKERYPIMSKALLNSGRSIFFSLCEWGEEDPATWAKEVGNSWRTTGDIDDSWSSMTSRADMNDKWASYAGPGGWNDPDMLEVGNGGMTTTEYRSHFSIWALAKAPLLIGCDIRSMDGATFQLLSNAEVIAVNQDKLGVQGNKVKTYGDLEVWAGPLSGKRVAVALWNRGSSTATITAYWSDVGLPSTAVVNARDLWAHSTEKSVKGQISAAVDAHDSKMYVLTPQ
Procedure, shortened: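 Enzyme is added first (2 nM final), then compounds titrated from 0.7 nM to 77 uM, then 80 uM 4-methylumbelliferyl alpha-D-galactopyranoside; after 20 min at room temperature a pH 10 NaOH/glycine stop precedes fluorescence reading at 365/440 nm.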

[15] = molecular target: Alpha-galactosidase (Coffea arabica) (UniProt Q42656); test: Counterscreen for Glucocerebrosidase Inhibitors: qHTS Assay for Coffee Bean alpha-Galactosidase at pH 5.9 (AID 998; active = well fitted curve in the direction sought with a large enough effect; an effect the other way counts as inactive or inconclusive)
Procedure, shortened: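 Fluorogenic 4-MU substrate hydrolysis, 80 uM substrate and 2 nM coffee bean alpha-galactosidase, pH 5.9 citrate buffer, 20 min at room temperature, then NaOH/glycine stop. Titration 0.7 nM–77 uM, normalized to no-enzyme and enzyme controls, AC50 via Hill equation.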

[16] = Validation screen for inhibitors of Lassa infection (AID 463096)
[17] = Inducers of the Endoplasmic Reticulum Stress Response (ERSR) in human glioma: Validation (AID 504836; active = well fitted curve in the direction sought with a large enough effect; an effect the other way counts as inactive or inconclusive)
Procedure, shortened: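 ERSR induction read as luciferase luminescence (Bright-Glo, 10 min at room temperature) in stably transfected human U87-MG glioma cells exposed to compounds for 16 h, using GRP78 as sensor.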

[18] = Confirmatory qHTS for VERO E6 Cytotoxicity Assay: Counterscreen for SARS-CoV-2 CPE Assay (AID 1508605); note: nearly all actives have a fitted effect of over 60% in size
[19] = Confirmatory qHTS for activators (rescue) of SARS-CoV-2 Cytopathic Effect (CPE) (AID 1508606); note: potency is the fitted concentration of half-maximal effect; nearly all actives have a fitted effect of over 70% in size

## N#CC(c1ccc(Cl)cc1)c1c(Cl)cc(-n2ncc(=O)[nH]c2=O)cc1Cl (stereo not given)
[1]
  Potency: inactive
[2]
  Potency: inactive
[3]
  Potency: inactive
[4]
  Potency: inactive
[5]
  outcome: inactive
[6]
  outcome: inactive
[7]
  Potency: 0.0136 µM (active)
[8]
  Potency: inactive
[9]
  Potency: 21.5 µM (active)

## CC(C)C(=O)Oc1ccc(CO)cc1[C@H](CCN(C(C)C)C(C)C)c1ccccc1
[1]
  Potency: inactive
[2]
  Potency: inactive
[3]
  Potency: inactive
[4]
  Potency: inactive
[5]
  outcome: inactive
[10]
  Potency: 14.1 µM (active)
[6]
  outcome: inactive
[8]
  Potency: inactive
[11]
  Potency: 14.1 µM (active)
[9]
  Potency: 21.5 µM (active)

## C1CC[C@H]([C@@]23C[C@H](C[C@H]4CCCN[C@H]42)[C@@H]2CCCCN2C3)NC1
[1]
  Potency: inactive
[2]
  Potency: inactive
[3]
  Potency: inactive
[4]
  Potency: inactive
[12]
  Potency: inactive

## O=C1c2c(O)cccc2[C@@H]([C@@H]2O[C@H](CO)[C@@H](O)[C@H](O)[C@H]2O)c2cc(CO)cc(O)c21
[1]
  Potency: inactive
[2]
  Potency: inactive
[3]
  Potency: inactive
[4]
  Potency: inactive
[5]
  outcome: inactive
[10]
  Potency: inactive
[6]
  outcome: inactive
[8]
  Potency: inactive
[11]
  activity change, negative = inhibition: -0.84%
[13]
  outcome: inactive

## C=C1C2C[C@]3(C4CC5[C@@]6(C)CC[C@H](O)[C@@]5(C3CC2=O)C4[N+]([O-])(CC)C6)[C@@H]1O (stereo not given in full)
[1]
  Potency: inactive
[2]
  Potency: inactive
[3]
  Potency: inactive
[4]
  Potency: inactive
[12]
  Potency: inactive

## O=S(=O)(c1cccc2c(I)cccc12)N1CCCNCC1
[14]
  outcome: inactive
[15]
  outcome: inactive
[16]
  Potency: inactive
[17]
  outcome: inactive
[1]
  Potency: inactive
[2]
  Potency: inactive
[3]
  Potency: inactive
[4]
  Potency: inactive
[18]
  Potency: inactive
[8]
  Potency: inactive
[11]
  activity change, negative = inhibition: -29.1%

## C[N+]1(CCCCC[N+]2(C)CCCC2)CCCC1
[14]
  outcome: inactive
[16]
  Potency: inactive
[17]
  outcome: inactive
[1]
  Potency: inactive
[2]
  Potency: inactive
[3]
  Potency: inactive
[4]
  Potency: inactive
[5]
  outcome: inactive
[10]
  Potency: inactive
[6]
  outcome: inactive
[8]
  Potency: inactive

## COC(=O)C1=CO[C@@H](C)[C@@H]2CN3CC[C@]4(C(=O)Nc5c4ccc(OC)c5OC)[C@H]3C[C@H]12
[1]
  Potency: inactive
[2]
  Potency: inactive
[3]
  Potency: inactive
[4]
  Potency: inactive
[12]
  Potency: inactive

## CC1(C)CCC(CN2CCN(c3ccc(C(=O)NS(=O)(=O)c4ccc(NCC5CCOCC5)c([N+](=O)[O-])c4)c(Oc4cnc5[nH]ccc5c4)c3)CC2)=C(c2ccc(Cl)cc2)C1
[1]
  Potency: inactive
[2]
  Potency: inactive
[3]
  Potency: inactive
[4]
  Potency: inactive
[5]
  outcome: inactive
[10]
  Potency: inactive
[6]
  outcome: inactive
[11]
  activity change, negative = inhibition: -9.23% and -30%

## OCCCNc1cc(-c2ccnc(Nc3cccc(Cl)c3)n2)ccn1
[1]
  Potency: 0.306 µM (active)
[2]
  Potency: 0.193 µM (active)
[3]
  Potency: 0.769 µM (active)
[4]
  Potency: 0.968 µM (active)
[19]
  Potency: 5.62 µM (active)
[11]
  activity change, negative = inhibition: -94.2%

## CN(C)CCC(c1ccc(Br)cc1)c1ccccn1 (stereo not given)
[16]
  Potency: inactive
[17]
  outcome: inactive
[1]
  Potency: inactive
[2]
  Potency: inactive
[3]
  Potency: inactive
[4]
  Potency: inactive
[5]
  outcome: inactive
[10]
  Potency: inactive
[6]
  outcome: inactive
[8]
  Potency: inactive
